Laboratory results reported in PubChem BioAssay (Tox21).
Results filed as inconclusive are left out. Where a call stands in place of a potency, no number is given. Calls of active or inactive are those of the source. Calls come from the whole dose curve.

Experiment: p53 small molecule agonists, cell-based qHTS assay with rat liver microsomes (AID 1963578)
Conditions: HCT-116 p53RE-bla, beta-lactamase ratio, 16 h; series mostly up to 66 µM
Source text: U.S. Tox21 Program National Center for Advancing Translational Sciences [NCATS] Division of Preclinical Innovation [DPI] U.S. Environmental Protection Agency [EPA] National Institutes of Environmental Health Sciences [NIEHS] National Toxicology Program [NTP] U.S. Food and Drug Administration [FDA] Tox21 Assay Overview: p53, a tumor suppressor protein, is activated following cellular insult, including DNA damage and other cellular stresses. The activation of p53 regulates cell fate by inducing DNA repair, cell cycle arrest, apoptosis, or cellular senescence. The activation of p53, therefore, is a good indicator of DNA damage and other cellular stresses. […] The activation of the reporter gene under culture conditions can be detected by fluorescence intensity. This cell line was used to screen the Tox21 10K compound library in the condition of presence of rat liver microsomes and to identify agonists that activate the p53 signaling pathway after in vitro metabolic activation (Ooka et al., Archive of Toxicology 96:1975-1987, 2022).
Tox21 Assay Protocol Summary: The p53RE-bla cells were dispensed at 4,000cells/3ul/well in 1536-well black-clear bottom plates. After the assay plates were incubated at 37 C, 5% CO2 incubator for 5 hours, 23 nL of compounds dissolved in DMSO, positive controls or DMSO only was transferred to the assay plate. Following compound addition, 3 uL of rat liver microsomes (Molecular Toxicology, Boone, NC) at final concentration of 0.5 mg/mL and 1uL of Beta-Nicotinamide adenine dinucleotide 2-phosphate (NADPH) at final concentration of 0.5 mg/mL were transferred to the assay plate. The plates were incubated at 37 C for 16 hours. 1 uL of LiveBLAzer detection mixture was added to each well and the plates were incubated at room temperature in the dark for 2 h.

Question: Which Potency does the source give for CC(=O)N(CC(O)CN(C(C)=O)c1c(I)c(C(=O)NCC(O)CO)c(I)c(C(=O)NCC(O)CO)c1I)c1c(I)c(C(=O)NCC(O)CO)c(I)c(C(=O)NCC(O)CO)c1I (stereo not given) here?
Answer: The Potency was “inactive”.

Question: With CC(C)NCCCC1(C(N)=O)c2ccccc2-c2ccccc21 as the molecule, how does the Potency read?
Answer: The Potency was “inactive”.

Question: With CC(C)c1ccc(C#N)cc1 as the molecule, how does the Potency read?
Answer: Its Potency is “inactive”.

Question: With CC(C)(C(=O)c1cccnc1)c1cccnc1 as the molecule, how does the Potency read?
Answer: The Potency was “inactive”.

Question: For CCCCCCCCCCc1ccccc1, which Potency is on record?
Answer: The Potency was “inactive”.

Question: For Nc1ccc(S(=O)(=O)NCc2ccccc2)cc1, which Potency is on record?
Answer: Its Potency is “inactive”.

Question: With COc1ccc(CN(CCN(C)C)c2ncccn2)cc1 as the molecule, how does the Potency read?
Answer: The Potency was “inactive”.

Question: For Cc1ccc2c(Cl)cc(Cl)c(O)c2n1, which Potency is on record?
Answer: The Potency was “inactive”.

Question: With N[C@H](C(=O)O)[C@@H](O)c1ccc(O)c(O)c1 as the molecule, how does the Potency read?
Answer: Its Potency is “inactive”.

Question: Which Potency does the source give for CCOC(=O)O[C@H](C)OC(=O)c1ccc2c(c1)cc(C(=O)NC1CCN(C(C)C)CC1)n2Cc1cc(-c2ccc(Cl)s2)on1 here?
Answer: The Potency was “inactive”.

Question: Which Potency does the source give for ClC(Cl)(Br)Br here?
Answer: The Potency was “inactive”.

Question: For CCCCCCC(CCCCCCCCCCC(=O)OCC(COC(C)=O)OC(C)=O)OC(C)=O (stereo not given), which Potency is on record?
Answer: Its Potency is “inactive”.

Question: Which Potency does the source give for Nc1nc(Cl)nc2c1ncn2[C@@H]1O[C@H](CO)[C@@H](O)[C@@H]1F here?
Answer: The Potency was “inactive”.

Question: Which Potency does the source give for Nc1cc(S(=O)(=O)O)ccc1O here?
Answer: The Potency was “inactive”.

Question: With CCCCCC(C)N (stereo not given) as the molecule, how does the Potency read?
Answer: Its Potency is “inactive”.

Question: With C[N+](C)(C)CCOC(=O)CCC(=O)OCC[N+](C)(C)C as the molecule, how does the Potency read?
Answer: Its Potency is “inactive”.

Question: Which Potency does the source give for CC(NC(CCc1ccccc1)C(=O)O)C(=O)N1C(=O)N(C)CC1C(=O)O (stereo not given) here?
Answer: The Potency was “inactive”.

Question: With CCCCCCCCCCCCCc1ccccc1 as the molecule, how does the Potency read?
Answer: The Potency was “inactive”.

Question: For CCOC(=O)CS, which Potency is on record?
Answer: The Potency was “inactive”.

Question: With CCOC(=O)C1CC(=O)C(=C(O)C2CC2)C(=O)C1 (stereo not given) as the molecule, how does the Potency read?
Answer: Its Potency is “inactive”.

Question: With C=C(C)c1cccc(C(C)(C)N=C=O)c1 as the molecule, how does the Potency read?
Answer: Its Potency is “inactive”.

Question: For Clc1cc(Cl)cc(Cl)c1, which Potency is on record?
Answer: Its Potency is “inactive”.

Question: Which Potency does the source give for CCCCC1=NC2(CCCC2)C(=O)N1Cc1ccc(-c2ccccc2-c2nn[nH]n2)cc1 here?
Answer: Its Potency is “inactive”.

Question: For CC(C)Nc1nc(N)nc(Cl)n1, which Potency is on record?
Answer: Its Potency is “inactive”.

Question: With Nc1nc2c(ncn2COCCO)c(=O)[nH]1 as the molecule, how does the Potency read?
Answer: The Potency was “inactive”.

Question: Which Potency does the source give for CCOc1cc(OCC)c(C(C)=O)cc1OCC here?
Answer: The Potency was “inactive”.

Question: Which Potency does the source give for O=c1c(-c2ccccc2)c1-c1ccccc1 here?
Answer: Its Potency is “inactive”.

Question: For CNCCC(Oc1ccccc1OC)c1ccccc1 (stereo not given), which Potency is on record?
Answer: Its Potency is “inactive”.

Question: With CCN1CCCC1CN (stereo not given) as the molecule, how does the Potency read?
Answer: The Potency was “inactive”.

Question: For CN1CCN(c2c(F)cc3c(=O)c(C(=O)O)cn4c3c2SCC4)CC1, which Potency is on record?
Answer: The Potency was “inactive”.

Question: With O=NN(CCCl)C(=O)NCCCl as the molecule, how does the Potency read?
Answer: The Potency was “inactive”.

Question: With [O-][n+]1cccc(CO)c1 as the molecule, how does the Potency read?
Answer: Its Potency is “inactive”.

Question: With CN(C)CCN1CCOCC1 as the molecule, how does the Potency read?
Answer: The Potency was “inactive”.

Question: With C=CC(=O)OCCOCCOCC as the molecule, how does the Potency read?
Answer: Its Potency is “inactive”.

Question: Which Potency does the source give for C[N+]12CCC(CC1)C(OC(=O)C(O)(c1ccccc1)c1ccccc1)C2 (stereo not given) here?
Answer: Its Potency is “inactive”.

Question: With Cc1cc(C)c(C=O)c(C)c1 as the molecule, how does the Potency read?
Answer: Its Potency is “inactive”.

Question: For CCOC(=O)[C@H](C)O, which Potency is on record?
Answer: The Potency was “inactive”.

Question: Which Potency does the source give for C[C@H](CCC(=O)NCC(=O)O)[C@H]1CC[C@H]2[C@@H]3[C@H](O)C[C@@H]4C[C@H](O)CC[C@]4(C)[C@H]3C[C@H](O)[C@]12C here?
Answer: The Potency was “inactive”.

Question: For CC(C)(Sc1cc(C(C)(C)C)c(O)c(C(C)(C)C)c1)Sc1cc(C(C)(C)C)c(O)c(C(C)(C)C)c1, which Potency is on record?
Answer: Its Potency is “inactive”.

Question: Which Potency does the source give for O=C1OC(O)C(C(Cl)Cl)=C1Cl (stereo not given) here?
Answer: Its Potency is “inactive”.
